Unmarked numbers belong to inactive results. Results filed as inconclusive are left out. Activity calls are given as the source filed them. Calls follow the shape of the dose curve; as a rule, active = well fitted activation curve with a large enough effect in the repeat runs; inconclusive = weak or mixed curves; inactive = flat fitted curve, though single readings scatter.
% is scaled to controls: 0 for no effect and ±100 for the full control effect; potency is read from the fitted curve at half-maximal effect.

The nature of one assay: A CellTox Green Cytotoxicity Assay to monitor cytotoxicity in HEK293 cells - 32 hour (AID 1224881). Also: nearly all actives have a fitted effect of over 40% in size. The conditions noted are these: CellTox Green fluorescence; series mostly up to 76.8 µM; cytotoxicity increase: at the top concentration. The method, boiled down:
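Read-out: fluorescence of a cell-impermeant cyanine dye staining DNA of dead cells, proportional to cytotoxicity. HEK293, 600 cells/well with reagent, compound (23 nL DMSO) added after 5 h; reads at 0, 8, 16, 24, 32, 40 h.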
Consider `COc1ccc(-c2nc3ccc(C4=NNC(=O)CC4C)cc3[nH]2)cc1` (stereo not given), for which the “cytotoxicity increase” value was -22.7% [at 35.3 µM].
In the case of `CN1CCC(=C2c3ccccc3Sc3ccccc32)CC1`, the “cytotoxicity increase” value is 13.3% [at 35.3 µM].
As for `CCCCC(=O)OCC(=O)[C@H]1[C@H](C)C[C@H]2[C@@H]3C[C@H](F)C4=CC(=O)C=C[C@]4(C)[C@@]3(F)[C@@H](O)C[C@@]21C`, the “cytotoxicity increase” value was 1.81% [at 35.3 µM].
Consider `CCn1cc(C(=O)O)c(=O)c2cnc(N3CCNCC3)nc21`, for which the “cytotoxicity increase” value was 12.3% [at 35.3 µM].
Take `CCOc1ccc(N=Nc2ccc(/C=C/c3ccc(N=Nc4ccc(OCC)cc4)cc3S(=O)(=O)O)c(S(=O)(=O)O)c2)cc1`: the “cytotoxicity increase” value is -39.8%.
With `NS(=O)(=O)c1ccc(N2CCCCS2(=O)=O)cc1`, the “cytotoxicity increase” value is -5.62% [at 35.3 µM].
Take `CCCCCCCC/C=C\CCCCCCCC(=O)OCC`: the “cytotoxicity increase” value was -14.2%.
Regarding `Nc1cc(C(=O)O)c(O)c(S(=O)(=O)O)c1`, the “cytotoxicity increase” value is -8.82%.
Take `ClCCOCCOCCCl`: the “cytotoxicity increase” value was -38.5%.
For the molecule `CCN(CC)CCNC(=O)c1cc(Br)c(N)cc1OC`, the “cytotoxicity increase” value was -0.346% [at 35.3 µM].
Consider `O=C(O)C(S)C(S)C(=O)O` (stereo not given), for which the “cytotoxicity increase” value is -2.95% [at 35.3 µM].
Same read-out and setting: with `O=[N+]([O-])c1ccc2[nH]ncc2c1` the figure was 1%; with `CN(C)c1ccc(/C=C/c2ccc([N+](=O)[O-])cc2)cc1`, 15.1% [at 6.97 µM].
In the case of `CCO[Si](CCCCl)(OCC)OCC`, the “cytotoxicity increase” value is 20%.
In the case of `Nc1ncn([C@H]2C[C@H](O)[C@@H](CO)O2)c(=O)n1`, the “cytotoxicity increase” value was -1.14% [at 35.3 µM].
`O=C1OC(=O)C2C3C=CC(C3)C12` (stereo not given): the “cytotoxicity increase” value was -11.6%.
With `CCCCCCCCO[C@@H]1O[C@H](CO)[C@@H](O)[C@H](O)[C@H]1O`, the “cytotoxicity increase” value was 7.78%.
As for `C/C(=C(\CCOP(=O)(O)O)SC(=O)c1ccccc1)N(C=O)Cc1cnc(C)nc1N`, the cytotoxicity increase is -7.02% [at 6.97 µM].
In the case of `CCN(CC)CCOC(=O)C(c1ccccc1)C1CCCCC1` (stereo not given), the Potency is 23.9 µM (active).
For `CCCCOC(=O)CCCCCCCC(=O)OCCCC`, the “cytotoxicity increase” value is -15.9%.
Consider `CN1C[C@H]2c3ccccc3Oc3ccc(Cl)cc3[C@@H]2C1`, for which the “cytotoxicity increase” value is 22.8% [at 35.3 µM].
The same measure, in the same setting: under `O=C(O)c1ccccc1Cl` stands -13.8%.
Consider `Cc1cc(N)c2cc(NC(=O)Nc3ccc4nc(C)cc(N)c4c3)ccc2n1`, for which the “cytotoxicity increase” value was -37.8% [at 35.3 µM].
`O=C1CCC(=O)O1`: the “cytotoxicity increase” value is -2.22%.
For the molecule `O=C(NCCO[N+](=O)[O-])c1cccnc1`, the “cytotoxicity increase” value was -0.599% [at 35.3 µM].
The same measure, in the same setting: under `CCc1cc(C2=C(C(=O)O)N(c3ccccc3C(F)(F)F)S(=O)(=O)c3ccccc32)cc2c1OCO2` stands 0.439%.

Another assay can be described thus: A CellTox Green Cytotoxicity Assay to monitor cytotoxicity in HepG2 cells - 0 hour (AID 1224882). Also: nearly all actives have a fitted effect of over 35% in size. As to conditions: CellTox Green fluorescence; series mostly up to 76.8 µM; cytotoxicity: at the top concentration. The method, boiled down: (§1)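 HepG2, 600 cells/well premixed w/ CellTox Green; 5 h settle, 37 C/5% CO2; pintool cpd add (DMSO); 37 C, 40 h; fluorescence read at 0, 8, 16, 24, 32, 40 h.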
For the molecule `CN(Cc1ccc(C(C)(C)C)cc1)Cc1cccc2ccccc12`, the “cytotoxicity” value is 23.5% [at 35.3 µM].
On the same count and under the same terms, with `COc1ccc(-c2nc3ccc(C4=NNC(=O)CC4C)cc3[nH]2)cc1` (stereo not given) the figure was 1.04% [at 35.3 µM].
`CN1CCC(=C2c3ccccc3Sc3ccccc32)CC1`: the “cytotoxicity” value was 0.143% [at 35.3 µM].
Same read-out and setting: under `CCCCC(=O)OCC(=O)[C@H]1[C@H](C)C[C@H]2[C@@H]3C[C@H](F)C4=CC(=O)C=C[C@]4(C)[C@@]3(F)[C@@H](O)C[C@@]21C` stands -0.766% [at 35.3 µM].
Regarding `Clc1ccc2c(c1)CCc1cccnc1C2=C1CCNCC1`, the “cytotoxicity” value is 1.13% [at 35.3 µM].
For the molecule `CCn1cc(C(=O)O)c(=O)c2cnc(N3CCNCC3)nc21`, the “cytotoxicity” value was 1.46% [at 35.3 µM].
As to `CCOc1ccc(N=Nc2ccc(/C=C/c3ccc(N=Nc4ccc(OCC)cc4)cc3S(=O)(=O)O)c(S(=O)(=O)O)c2)cc1`, the “cytotoxicity” value was -19.6%.
On the same count and under the same terms, with `COc1cc(C(=O)OCCCN2CCCN(CCCOC(=O)c3cc(OC)c(OC)c(OC)c3)CC2)cc(OC)c1OC` the figure was 7.15% [at 35.3 µM].
On the same count and under the same terms, under `Nc1cc(C(=O)O)c(O)c(S(=O)(=O)O)c1` stands -0.395%; under `C/C=C/C(=O)CC`, 0.505% [at 15.8 µM]; under `ClCCOCCOCCCl`, -6.92%.
On the same count and under the same terms, with `CCN(CC)CCNC(=O)c1cc(Br)c(N)cc1OC` the figure was 11.7% [at 35.3 µM]; with `O=C(O)C(S)C(S)C(=O)O` (stereo not given), -0.612% [at 35.3 µM]; with `O=[N+]([O-])c1ccc2[nH]ncc2c1`, -7.52%.
`CCCCCCCCCCO[C@@H]1O[C@H](CO)[C@@H](O)[C@H](O)[C@H]1O`: the “cytotoxicity” value is 1.16%.
On to `CCCCCCCCCCCCCCCCCCOS(=O)(=O)O`, for which the “cytotoxicity” value was -2.87%.
`CN(C)c1ccc(/C=C/c2ccc([N+](=O)[O-])cc2)cc1`: the cytotoxicity was 4.44% [at 6.97 µM].
As for `C[N+]1(C)CCC(OC(=O)C(O)(c2ccccc2)C2CCCC2)C1` (stereo not given), the Potency is 26.8 µM (active).
Turning to `CCO[Si](CCCCl)(OCC)OCC`, the “cytotoxicity” value was -0.752%.
Regarding `Nc1ncn([C@H]2C[C@H](O)[C@@H](CO)O2)c(=O)n1`, the “cytotoxicity” value was 2.48% [at 35.3 µM].
Consider `O=C1OC(=O)C2C3C=CC(C3)C12` (stereo not given), for which the “cytotoxicity” value is -6.88%.
As for `C/C(=C(\CCOP(=O)(O)O)SC(=O)c1ccccc1)N(C=O)Cc1cnc(C)nc1N`, the cytotoxicity was 4.51% [at 6.97 µM].
Consider `CCCCOC(=O)CCCCCCCC(=O)OCCCC`, for which the “cytotoxicity” value was 2.04%.
Take `CN1C[C@H]2c3ccccc3Oc3ccc(Cl)cc3[C@@H]2C1`: the “cytotoxicity” value was -0.0548% [at 35.3 µM].
Take `O=C(O)c1ccccc1Cl`: the “cytotoxicity” value is 0.323%.
Take `Cc1cc(N)c2cc(NC(=O)Nc3ccc4nc(C)cc(N)c4c3)ccc2n1`: the “cytotoxicity” value was -19.2% [at 35.3 µM].
As for `O=C(NCCO[N+](=O)[O-])c1cccnc1`, the “cytotoxicity” value was -7.77% [at 35.3 µM].
Consider `C[C@H](CCC(=O)O)[C@H]1CC[C@H]2[C@@H]3CC[C@@H]4C[C@H](O)CC[C@]4(C)[C@H]3C[C@H](O)[C@]12C`, for which the “cytotoxicity” value is 0.0255%.
As to `CCc1cc(C2=C(C(=O)O)N(c3ccccc3C(F)(F)F)S(=O)(=O)c3ccccc32)cc2c1OCO2`, the “cytotoxicity” value is 1.53%.

A short description of the next assay: A CellTox Green Cytotoxicity Assay to monitor cytotoxicity in HepG2 cells - 32 hour (AID 1224883). Also: nearly all actives have a fitted effect of over 50% in size. As to conditions: CellTox Green fluorescence; series mostly up to 76.8 µM; cytotoxicity increase: at the top concentration. The method, boiled down: as §1
As to `CN(Cc1ccc(C(C)(C)C)cc1)Cc1cccc2ccccc12`, the “cytotoxicity increase” value is 15% [at 35.3 µM].
`Clc1ccc2c(c1)CCc1cccnc1C2=C1CCNCC1`: the Potency is 23.9 µM (active).
Turning to `CCn1cc(C(=O)O)c(=O)c2cnc(N3CCNCC3)nc21`, the “cytotoxicity increase” value is 9.19% [at 35.3 µM].
For the molecule `CCOc1ccc(N=Nc2ccc(/C=C/c3ccc(N=Nc4ccc(OCC)cc4)cc3S(=O)(=O)O)c(S(=O)(=O)O)c2)cc1`, the “cytotoxicity increase” value was -47.8%.
Turning to `COc1cc(C(=O)OCCCN2CCCN(CCCOC(=O)c3cc(OC)c(OC)c(OC)c3)CC2)cc(OC)c1OC`, the Potency is 21.3 µM (active).
Consider `NS(=O)(=O)c1ccc(N2CCCCS2(=O)=O)cc1`, for which the “cytotoxicity increase” value is -0.382% [at 35.3 µM].
On the same count and under the same terms, under `CCCCCCCC/C=C\CCCCCCCC(=O)OCC` stands 0.631%; under `Nc1cc(C(=O)O)c(O)c(S(=O)(=O)O)c1`, -1.12%.
Consider `C/C=C/C(=O)CC`, for which the cytotoxicity increase is 2.71% [at 15.8 µM].
For the molecule `O=C(O)C(S)C(S)C(=O)O` (stereo not given), the “cytotoxicity increase” value is -21.4% [at 35.3 µM].
On the same count and under the same terms, under `CN(C)c1ccc(/C=C/c2ccc([N+](=O)[O-])cc2)cc1` stands 16% [at 6.97 µM]; under `C[N+]1(C)CCC(OC(=O)C(O)(c2ccccc2)C2CCCC2)C1` (stereo not given), 15.8% [at 35.3 µM].
Take `CCO[Si](CCCCl)(OCC)OCC`: the “cytotoxicity increase” value is 0.631%.
In the case of `Nc1ncn([C@H]2C[C@H](O)[C@@H](CO)O2)c(=O)n1`, the “cytotoxicity increase” value was 3.78% [at 35.3 µM].
For `O=C1OC(=O)C2C3C=CC(C3)C12` (stereo not given), the “cytotoxicity increase” value was -15.3%.
On the same count and under the same terms, under `CCCCCCCCO[C@@H]1O[C@H](CO)[C@@H](O)[C@H](O)[C@H]1O` stands -0.757%; under `C/C(=C(\CCOP(=O)(O)O)SC(=O)c1ccccc1)N(C=O)Cc1cnc(C)nc1N`, -0.701% [at 6.97 µM].
Turning to `CCN(CC)CCOC(=O)C(c1ccccc1)C1CCCCC1` (stereo not given), the Potency is 23.9 µM (active).
For `CCCCOC(=O)CCCCCCCC(=O)OCCCC`, the “cytotoxicity increase” value was -0.164%.
For `CN1C[C@H]2c3ccccc3Oc3ccc(Cl)cc3[C@@H]2C1`, the Potency was 26.8 µM (active).
On to `O=C(O)c1ccccc1Cl`, for which the “cytotoxicity increase” value is -8.52%.
In the case of `Cc1cc(N)c2cc(NC(=O)Nc3ccc4nc(C)cc(N)c4c3)ccc2n1`, the “cytotoxicity increase” value was -51.1% [at 35.3 µM].
Regarding `O=C1CCC(=O)O1`, the “cytotoxicity increase” value is -7.46%.
As to `CCN(CC)CCOC(=O)C(Cc1cccc2ccccc12)CC1CCCO1` (stereo not given), the “cytotoxicity increase” value is 24.3% [at 35.3 µM].
As for `C[C@H](CCC(=O)O)[C@H]1CC[C@H]2[C@@H]3CC[C@@H]4C[C@H](O)CC[C@]4(C)[C@H]3C[C@H](O)[C@]12C`, the “cytotoxicity increase” value is 22.2%.

The values are drawn from PubChem BioAssay (Tox21).
